Biological target: Glucose transporter (Leishmania mexicana) (UniProt O61059)
Assay: ST_JUDE_LEISH: Cytotoxicity at 2uM final concentration against transgenic Leishmania Mexicana promastigotes LmGT2 that are glucose transport deficient and complemented with the L. Mexicana glucose transporter 2. Activity is measured by DNA content using SYBR green in vitro
Type: functional

SMILES | inhibition
CCOc1ccc(C2CCN(CCCCNC(=O)c3ccc(NC(=O)c4ccc(Cl)cc4)cc3)CC2)c(CC)c1 | -0.33%
COc1cc2nc(NCCC(C)C)n3nc(-c4ccccc4)nc3c2cc1OC | -1.51%
c1ccc(Nc2nc(-c3ccccn3)cs2)nc1 | -2.43%
Oc1cccc(Nc2nc(NCc3ccco3)c3ccccc3n2)c1 | 4.1%
CCCCNC(=O)[C@H](CC1CCCCC1)NC(=O)c1ccc(O)c(-c2ccc(Cl)c(Cl)c2)c1 | 0.36%
O=C(NC1CCN(Cc2ccccc2)CC1)c1ccc(-c2nc3cc(Cl)c(Cl)cc3[nH]2)c(F)c1 | 9.86%
CON=Cc1ccn(-c2ccc(O)c3c2C[C@H]2C[C@H]4[C@H](N(C)C)C(O)=C(C(N)=O)C(=O)[C@@]4(O)C(O)=C2C3=O)c1 | 4.92%
COc1ccc(-c2cnc3ccc(NCc4ccc(S(N)(=O)=O)cc4)nn23)cc1 | 12.6%
CN1CCCN(Cc2cccc(-c3cccc(NC(=O)c4cccc(Cl)c4)c3)c2)CC1 | 9.71%
Cc1ccc(-c2nnc(Nc3ccc(CC(N)=O)cc3)c3ccccc23)cc1S(=O)(=O)NCC1CCCO1 (stereo not given) | 2.36%
CCC[C@@H]([C@@H](CC1CCCCC1)C(=O)N[C@@H](CCCCNS(C)(=O)=O)C(=O)Nc1nccs1)N(O)C=O | -0.28%
CC=Cc1cc(Cc2c[nH]c(=N)[nH]c2=N)cc(CCC)c1OC | 4.71%
O=C(c1cccs1)N1CCN(c2ccc([N+](=O)[O-])c(NC3CC3)c2)CC1 | 1.6%
COC(=O)c1cc(C(O)CNC(C)CCc2cccc(F)c2)ccc1O (stereo not given) | 2.89%
CC(C)(C)c1ccc(S(=O)(=O)Nc2ccccc2Cn2nc(N3CCNCC3)ccc2=O)cc1 | 8.79%
CO/C(=C\C=C\c1cc2cc(Cl)c(Cl)cc2[nH]1)C(=O)NCCCN1CCN(c2cccc(O)c2)CC1 | 11.8%
O=C(Nc1nc(-c2cc(F)ccc2F)cs1)c1cncc(Br)c1 | 1.42%
CC1(C)NC(N)=NC(=N)N1OCOc1ccc(Cl)cc1 | 4.23%
Cc1cc(NC2CCCC2)nc(Nc2ccc(F)cc2)n1 | 0.46%
CCCCc1cc(NCC)nc(Nc2ccc(OC)cc2)n1 | 5.43%

SMILES | inhibition
Cc1cc(N[C@@H](Cc2ccccc2)C(=O)Nc2ccccc2)nc(NCCc2cccs2)n1 | 1%
CC(C)(C)c1nn(-c2ccccc2)c2[nH]c(=O)c(CNC3CCCC3)cc12 | 2.65%
CCN(CC)CCN(Cc1ccc(-c2ccc(C(F)(F)F)cc2)cc1)C(=O)Cn1c(CCc2ccc(F)cc2)nc(=O)c2ccccc21 | 3.33%
NC1CCCN(Cc2ccc(-c3cccc(-c4nc5ccccc5[nH]4)c3)cc2)C1 (stereo not given) | 4.25%
Cc1cc(N[C@@H](Cc2ccccc2)C(=O)NC2CCCC2)nc(NCc2ccccc2C)n1 | 4.04%
Cc1cc(C(=O)Nc2ccc3c(c2)CCN3C2CCN(Cc3ccc(O)cc3)C2)no1 (stereo not given) | 2.38%
CCN(CC)CCN(Cc1ccc(-c2ccc(C(F)(F)F)s2)cc1)C(=O)Cn1c(CCc2cccc(F)c2F)nc(=O)c2ccccc21 | 2.57%
CN1CCC(N2CCN(C(=O)c3cccc(-c4cccc(-c5nc6ccccc6[nH]5)c4)c3)CC2)CC1 | 2.11%
CC(=O)N(C)c1ccc(C(=O)Nc2cccc(-c3cccc(-c4nc5cccc(C)c5[nH]4)c3)c2)cc1 | 0.08%
Nc1nc(N)c2c(ccc3c2ccn3C2CCCCC2)n1 | 25.7%
CC(C(=O)Nc1ccc(Br)cc1Br)N1CCN(C(=O)c2ccco2)CC1 (stereo not given) | 1.86%
COc1ccc(OC)c(-c2ccc(O)c(CNCC(C)c3ccccc3)c2)c1 (stereo not given) | -1.24%
COc1ccc2ccccc2c1C=NN=c1cc(C)[nH]c2c(C)cccc12 | 3.6%
O=[N+]([O-])c1cccc(Nc2nccc(-c3cnn4ncccc34)n2)c1 | 79.9%
CCCSc1nc2c(c(=O)n1Cc1ccco1)C1(CCCCC1)Cc1ccccc1-2 | 1.88%
C=CCc1ccc(C2CCN(CCCCNC(=O)c3ccc(NC(=O)c4ccc(Cl)cc4)cc3)CC2)cc1 | 0.46%
COc1cc(NC(=O)c2sc(-c3ccc(Cl)cc3)cc2NC(=O)c2ccncc2)ccc1OCCN1CCCC1 | 0.97%
COc1ccc2ncc(C#N)c(CCN3CCC(NCc4ccc5c(n4)NC(=O)CS5)CC3)c2n1 | 0.77%
Cc1cc(O)c(CNC2CCCCC2)cc1C | 2.92%
CCOc1ccc(-c2nc(NC(=O)CS(=O)(=O)c3ccccc3)sc2C)cc1 | 1.8%
